Experimental findings from PubChem BioAssay AID1259245 (Vanderbilt High Throughput Screening Facility, 2017) are described below.

“And” between values parts separate entries of the source, which are not always exact repeats. Identical values can stand only once. In all, about 40,000 compounds went through this assay and about 1,400 (3.5%) were called active.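 How the source made its calls: active means any of four per-well response measures lying three or more SD from its plate-wide compound average, in either direction; inactive means the rest, inconclusive results apart.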 Only a selection was taken, and actives are over-represented in it overall.

The assay deals with Voltage-dependent calcium channel gamma-2 subunit (Mus musculus) + Glutamate receptor 2 (Rattus norvegicus) (UniProt O88602+P19491). Put plainly: AMPAR-TARP gamma-2 complex positive or negative modulation – cell-based, membrane potential dye, primary screen (AID 1259245). As to conditions: HEK293 GluA2+stargazin, membrane potential dye (FDSS), glutamate EC50, at 30 µM, hits were called plate by plate, in both directions; compound max-min signal: compound-alone response (agonism); glutamate slope, % of max: measured here: glutamate response slope, % max.
Voltage-dependent calcium channel gamma-2 subunit (Mus musculus) + Glutamate receptor 2 (Rattus norvegicus), sequence (O88602 whole entry, looked up): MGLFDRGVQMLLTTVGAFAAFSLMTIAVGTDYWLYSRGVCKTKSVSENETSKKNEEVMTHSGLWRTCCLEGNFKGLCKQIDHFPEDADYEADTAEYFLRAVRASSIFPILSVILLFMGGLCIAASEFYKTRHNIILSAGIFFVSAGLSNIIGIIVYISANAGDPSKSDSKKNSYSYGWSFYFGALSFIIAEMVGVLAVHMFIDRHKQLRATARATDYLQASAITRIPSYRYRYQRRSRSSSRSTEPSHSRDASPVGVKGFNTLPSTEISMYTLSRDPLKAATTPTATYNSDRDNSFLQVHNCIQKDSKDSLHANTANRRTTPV
Voltage-dependent calcium channel gamma-2 subunit (Mus musculus) + Glutamate receptor 2 (Rattus norvegicus), sequence (P19491 whole entry, looked up): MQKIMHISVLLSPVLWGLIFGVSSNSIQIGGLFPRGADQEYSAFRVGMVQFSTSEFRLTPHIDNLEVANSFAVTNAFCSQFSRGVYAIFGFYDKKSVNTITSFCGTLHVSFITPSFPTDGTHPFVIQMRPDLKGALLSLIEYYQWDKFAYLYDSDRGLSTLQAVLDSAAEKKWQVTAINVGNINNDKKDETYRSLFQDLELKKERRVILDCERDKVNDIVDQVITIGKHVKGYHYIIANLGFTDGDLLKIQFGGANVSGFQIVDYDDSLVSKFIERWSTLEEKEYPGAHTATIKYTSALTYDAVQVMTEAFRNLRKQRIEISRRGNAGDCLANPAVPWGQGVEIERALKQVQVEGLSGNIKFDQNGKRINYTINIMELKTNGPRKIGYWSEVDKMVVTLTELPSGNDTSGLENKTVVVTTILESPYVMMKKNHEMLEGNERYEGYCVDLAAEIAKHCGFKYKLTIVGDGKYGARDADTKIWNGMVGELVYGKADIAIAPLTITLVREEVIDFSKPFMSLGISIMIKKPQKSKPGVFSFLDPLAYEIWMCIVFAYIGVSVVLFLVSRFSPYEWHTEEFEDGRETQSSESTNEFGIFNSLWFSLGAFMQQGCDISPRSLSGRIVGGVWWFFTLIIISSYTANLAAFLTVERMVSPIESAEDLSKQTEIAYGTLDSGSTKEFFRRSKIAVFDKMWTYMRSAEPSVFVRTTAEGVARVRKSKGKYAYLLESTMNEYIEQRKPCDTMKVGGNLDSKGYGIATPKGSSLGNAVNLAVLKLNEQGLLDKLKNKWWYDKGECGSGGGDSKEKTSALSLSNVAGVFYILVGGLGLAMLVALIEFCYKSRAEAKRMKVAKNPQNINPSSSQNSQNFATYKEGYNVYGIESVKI
For the compound `Cc1nc(-c2ccccc2)sc1C(=O)NCCOc1ccc2nnc(-c3ccccc3)n2n1`, the compound max-min signal was 0.0398; the glutamate response, % of max is 37.1% (inactive); the glutamate slope, % of max worked out at 49.7%.
For the compound `O=[N+]([O-])c1cccc(CSc2nnc(-c3ccncc3)o2)c1`, the compound max-min signal turned out to be 0.0611; the glutamate response, % of max is 20.8% (inactive); the glutamate slope, % of max was determined as 47.1%.
As for `CCOCCn1c(=O)c2c(nc3n2CCCN3c2ccc(Br)cc2)n(C)c1=O`, the compound max-min signal was 0.127; the glutamate response, % of max is 46.2% (inactive); the glutamate slope, % of max was determined as 67.4%.
For `COc1ccc(Cl)cc1NC(=O)CC1C(=O)NCCN1C(=S)Nc1ccccc1` (stereo not drawn) the same measures were 0.205, 26.6% (active) and 35.6%.
Consider `CCN1C(SCC(=O)Nc2cccc(Cl)c2)=NS(=O)(=O)c2ccccc21`, for which the compound max-min signal came to 0.0878; the glutamate response, % of max is 38% (inactive); the glutamate slope, % of max is 62%.
On to `CCn1ccnc1N1CCN(C(=O)CCS(=O)(=O)c2ccccc2)CC1`, for which the compound max-min signal turned out to be 0.0601; the glutamate response, % of max is 11.8% (inactive); the glutamate slope, % of max worked out at 23.3%.
For `COc1ccc(NC(=O)C(=O)NCC2CCN(C)CC2)c(OC)c1` the same measures were 0.0817, 43.1% (inactive) and 70.1%.
The corresponding values for `Cc1cc(S(=O)(=O)NCC(O)c2ccc(C(F)(F)F)cc2)ccc1F` (stereo not drawn) are 0.256, 28.2% (active) and 41.3%.
`Cc1[nH]c(=O)[nH]c(=O)c1CC(=O)N1CCN(S(C)(=O)=O)CC1`: the compound max-min signal is 0.153; the glutamate response, % of max is 46.3% (inactive); the glutamate slope, % of max came to 86.1%.
For `C=CCN1CC(c2nc3ccccc3n2Cc2cccc(Cl)c2)CC1=O` (stereo not drawn), the compound max-min signal worked out at 0.132; the glutamate response, % of max is 29.6% (active); the glutamate slope, % of max stood at 36.6%.
For `Cn1cccc1C(CNC(=O)C(=O)Nc1ccccc1F)N1CCOCC1` (stereo not drawn) the same measures were 0.0712, 30.1% (inactive) and 55%.
As for `CCC(C)NC(=O)/C=C/c1cc(OC)ccc1OC` (stereo not drawn), the compound max-min signal is 0.0444 and 0.0831; the glutamate response, % of max was 100% (inactive) and 35.1% (inactive); the glutamate slope, % of max is 112% and 48.5%.
For `O=C(c1ccc(Cl)c(N2C(=O)CCS2(=O)=O)c1)N1CCc2ccccc2C1`, the compound max-min signal was determined as 0.0843; the glutamate response, % of max was 26.4% (inactive); the glutamate slope, % of max came to 47.6%.
The corresponding values for `COc1ccc(CCNC(=O)Nc2c[nH]c3ccccc23)cc1` are 0.127, 40.6% (inactive) and 64.1%.
For `COc1ccc(OC)c2sc(N(CCN3CCOCC3)C(=O)c3cccs3)nc12` the same measures were 0.221, 45.8% (inactive) and 65.3%.
Consider `Cc1cc(C(=O)O)c2cccc(Cl)c2n1`, for which the compound max-min signal was 0.0395 and 0.0789; the glutamate response, % of max was 80.9% (inactive) and 28.3% (inactive); the glutamate slope, % of max was 99.3% and 46.1%.
In the case of `CC(C)Oc1ccc(C(=O)Nc2ccc3oc(=O)ccc3c2)cc1`, the compound max-min signal stood at 0.17; the glutamate response, % of max was 41.9% (inactive); the glutamate slope, % of max was 61.4%.
Turning to `CN1C(=O)Cc2cc(NC(=O)NC(c3ccccc3)c3ccccc3)ccc21`, the compound max-min signal was 0.121; the glutamate response, % of max is 41.8% (inactive); the glutamate slope, % of max stood at 60.5%.
For `CCCCN1CC(c2nc3ccccc3n2Cc2cc(C)ccc2C)CC1=O` (stereo not drawn) the same measures were 0.12, 83.9% (active) and 94.4%.
Turning to `COc1ccc(N2CCN(CCNS(=O)(=O)c3ccc(Cl)s3)CC2)cc1`, the compound max-min signal stood at 0.131; the glutamate response, % of max is 37.9% (inactive); the glutamate slope, % of max was found to be 47.8%.
Take `CCN1CC(c2nc3ccccc3n2Cc2ccc(Cl)c(Cl)c2)CC1=O` (stereo not drawn): the compound max-min signal was determined as 0.144; the glutamate response, % of max is 41.2% (inactive); the glutamate slope, % of max was determined as 66.5%.
For the compound `CCOc1ccc2nc(NC(=O)c3ccc(S(=O)(=O)N(C)C)o3)sc2c1`, the compound max-min signal is 0.115; the glutamate response, % of max is 31.5% (inactive); the glutamate slope, % of max came to 54.4%.
For `Cc1ccc(S(=O)(=O)Nc2ccccc2C(=O)Nc2ccc3c4c(cccc24)CC3)cc1` the same measures were 0.105, 43.6% (inactive) and 62.4%.
Regarding `COc1cc(CN2CCN(c3nccn3C)CC2)cc(OC)c1`, the compound max-min signal was determined as 0.0438; the glutamate response, % of max was 12.8% (inactive); the glutamate slope, % of max stood at 27.6%.
For the compound `CCOc1ccc(C)cc1S(=O)(=O)Nc1cc(Cl)ccc1O`, the compound max-min signal was found to be 0.184; the glutamate response, % of max was 20.5% (inactive); the glutamate slope, % of max stood at 42.7%.
The corresponding values for `CCSc1nnc(-c2ccc(C)cc2)n1-c1ccccc1` are 0.0317, 0.366% (inactive) and -1.02%.
